# Measurements: PubChem BioAssay AID485273 (Sanford-Burnham Center for Chemical Genomics, 2010)
# The campaign covered roughly 330,000 compounds. About 1,500 (0.45%) were called active. Cut-off read from the data, not from the text of the source: active = inhibition above about 45% (passing the limit was not always enough); inconclusive = no clear call, values can overlap the other calls. The full list was thinned out, with actives kept by preference.
# Biological target: Ubiquitin-conjugating enzyme E2 N (Homo sapiens) (UniProt P61088)
# Sequence (P61088 whole entry, looked up): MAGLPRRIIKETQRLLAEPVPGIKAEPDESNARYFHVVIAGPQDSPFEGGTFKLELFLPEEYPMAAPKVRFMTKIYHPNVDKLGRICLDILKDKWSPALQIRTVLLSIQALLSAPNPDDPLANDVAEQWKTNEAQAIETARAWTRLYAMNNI
# Experiment: UBC13 polyubiquitin chain formation inhibitors, primary screen, biochemical, TR-FRET, uHTS (AID 485273)
# Settings: at 20 µM, hits give high values
row,Structure (SMILES),inhibition
1,O=C1NC(=O)C(CCc2ccccn2)(Cc2cccc(Cl)c2Cl)C(=O)N1c1ccc(Br)cc1 (stereo not given),0.9% (inactive)
2,CNCC(O)c1cc(F)c(OCc2ccccc2)c(OCc2ccccc2)c1F (stereo not given),69.2% (active)
3,CCN(N=Nc1nonc1OC)c1nonc1OC,-6.3% (inactive)
4,CCOC(=O)c1c(C)c(C(=O)N2CCC3(CC2)OCCO3)c(C)n1CC,-14.5% (inactive)
5,CCCC[N+]1(C)C2CC(OC(=O)C(CO)c3ccccc3)CC1C1OC12 (stereo not given),1.6% (inactive)
